CYP2C19 inhib: human CYP2C19 inhibition. CYP2C19 Supersomes, luciferin-H EGE luminescence, 30 min. inhibition, % at 5 µM. actives 21% (n = 96,000);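 active = CYP2C19 inhibition above a set limit at 5 µM in the primary screen, cut at about 50% in these data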;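 note: plate controls were negative control wells for no effect and 2.5 mM tranylcypromine positive control for full effect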
CYP2C19 act: cytochrome P450 2C19 (human) activation; P33261; activation factor at 5 µM; 96,000 tested, under 10 active; recombinant CYP2C19, luciferin-H EGE luminescence; hits give high values; 0 = fully inhibited enzyme, 1 = untreated enzyme;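 active = activation factor of at least 2 at 5 µM in the primary screen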;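 note: 0 = wells with 2.5 mM tranylcypromine and 1 = vehicle-only wells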
sEH inhibitor: soluble epoxide hydrolase (human) inhibition; recombinant human sEH enzymatic activity assay; inhibition, % at 2 µM; actives 0.34% (n = 91,000); in the data active = inhibition above about 80%
sEH activator: increases human soluble epoxide hydrolase activity | activation, % at 2 µM | purified human sEH enzymatic activity, activator screen | actives 0.04% (n = 91,000) | AID 717; in the data active = activation above about 37%
CYP2C9 inh: blocks human cytochrome P450 2C9 | P11712 | CYP2C9 Supersomes, luciferin-H conversion, luminescence | inhibition, % at 5 µM | actives 20% (n = 96,000);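 active = blocking of liver enzyme CYP2C9 beyond about 50% at 5 µM, limit read from the data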
Target sequence (P11712 whole entry, looked up): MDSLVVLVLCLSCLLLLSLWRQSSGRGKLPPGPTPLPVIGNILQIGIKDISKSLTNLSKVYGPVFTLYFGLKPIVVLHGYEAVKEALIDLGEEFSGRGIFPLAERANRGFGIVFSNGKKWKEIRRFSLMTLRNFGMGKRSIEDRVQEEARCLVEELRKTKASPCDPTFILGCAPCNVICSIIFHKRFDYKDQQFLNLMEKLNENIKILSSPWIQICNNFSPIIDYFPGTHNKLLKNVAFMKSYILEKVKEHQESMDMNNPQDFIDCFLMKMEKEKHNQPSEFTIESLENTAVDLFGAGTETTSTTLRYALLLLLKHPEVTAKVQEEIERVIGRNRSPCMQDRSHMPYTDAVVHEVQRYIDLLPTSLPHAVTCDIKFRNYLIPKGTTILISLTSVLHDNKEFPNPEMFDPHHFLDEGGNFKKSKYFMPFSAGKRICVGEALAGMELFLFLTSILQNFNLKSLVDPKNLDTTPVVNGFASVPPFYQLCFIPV
CYP2C9 activ: CYP2C9 (human) activation. recombinant CYP2C9, luciferin-H conversion, luminescence; hits give high values; factor 1 = untreated enzyme, 0 = blocked. actives 1.4% (n = 96,000). P11712. activation factor at 5 µM;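 active = activation factor of 2 or more for CYP2C9 at a 5 µM dose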;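 note: 0 = sulfaphenazole-blocked wells and 1 = vehicle-only wells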
* hit, by the source's call. Most compounds without a hit are left out; they make up all but 27% or so of the library.

O=C(Cn1nnc(-c2ccccc2)n1)NCc1cccs1 was read as CYP2C19 inhib 72*, CYP2C19 act 0.3, sEH inhibitor -4, sEH activator 0, CYP2C9 inh 3 and CYP2C9 activ 1.
C/C(CC(=O)Nc1cc(Cl)ccc1Cl)=N\NC(=O)c1ccco1 was read as CYP2C19 inhib 14, CYP2C19 act 0.9, sEH inhibitor -1, sEH activator 2, CYP2C9 inh 4 and CYP2C9 activ 1.
Screening Cc1nnc(NC(=O)c2ccc3c(c2)C(=O)N(CCC(C)C)C3=O)s1 returned CYP2C19 inhib 3, CYP2C19 act 1, sEH inhibitor 6, sEH activator -6, CYP2C9 inh 9 and CYP2C9 activ 0.9.
Screening Cc1cc(C)c2nc(N)sc2c1 returned CYP2C19 inhib 68*, CYP2C19 act 0.3, sEH inhibitor 3, sEH activator -4, CYP2C9 inh 32 and CYP2C9 activ 0.7.
For C(=C\c1ccccc1)/CN1CCN(Cc2ccc3c(c2)OCCO3)CC1 the results were CYP2C19 inhib 10, CYP2C19 act 0.9, sEH inhibitor 18, sEH activator -19, CYP2C9 inh -17 and CYP2C9 activ 1.2.
CCc1ccccc1N(CC(=O)N1CCN(c2ccccc2)CC1)S(C)(=O)=O was read as CYP2C19 inhib 14, CYP2C19 act 0.9, sEH inhibitor 8, sEH activator -8, CYP2C9 inh 0 and CYP2C9 activ 1.
For CCCc1cc(=O)oc2cc3occ(C)c3cc12 the results were CYP2C19 inhib 71*, CYP2C19 act 0.3, sEH inhibitor -9, sEH activator 7, CYP2C9 inh 76* and CYP2C9 activ 0.2.
For CCCCNC(=O)c1onc(CSc2cccc(F)c2)c1C(=O)O the results were CYP2C19 inhib 9, CYP2C19 act 0.9, sEH inhibitor 5, sEH activator 0, CYP2C9 inh 66* and CYP2C9 activ 0.3.
Screening CCOC(=O)N1CCN(C(=O)CSCC(=O)Nc2nc(-c3ccc(Cl)s3)cs2)CC1 returned sEH inhibitor -8 and sEH activator 9.
For COC(=O)c1ccccc1NC(=O)C1CC(=O)N(c2ccc(F)cc2)C1 (stereo unspecified) the results were CYP2C19 inhib 84*, CYP2C19 act 0.2, sEH inhibitor 2, sEH activator 1, CYP2C9 inh 64* and CYP2C9 activ 0.4.
For Cc1cc(C(=O)N2CCN(C/C=C/c3ccccc3)CC2)cs1 the results were CYP2C19 inhib 59*, CYP2C19 act 0.4, sEH inhibitor -6, sEH activator 6, CYP2C9 inh 61* and CYP2C9 activ 0.4.
`O=C1COc2ccccc2N1Cc1ccccc1Cl` gave CYP2C19 inhib 80*, CYP2C19 act 0.2, CYP2C9 inh 22 and CYP2C9 activ 0.8.
N#CC1C(C#N)N2CCCN2C1c1ccc(Cl)cc1 (stereo unspecified) was read as sEH inhibitor 3 and sEH activator 0.
`c1ccc(-c2nnc(-c3c[nH]c4ccccc34)nc2-c2ccccc2)cc1` gave CYP2C19 inhib 10, CYP2C19 act 0.9, sEH inhibitor -5, sEH activator 7, CYP2C9 inh 99* and CYP2C9 activ 0.
`O=C(Nc1nncs1)c1c(F)c(F)c(F)c(F)c1F` gave CYP2C19 inhib 17, CYP2C19 act 0.8, sEH inhibitor 13, sEH activator -14, CYP2C9 inh 4 and CYP2C9 activ 1.
For CC(C)(C)N(NC(=O)Nc1ccc(Cl)cc1)C(=O)c1ccccc1 the results were CYP2C19 inhib 22, CYP2C19 act 0.8, sEH inhibitor -7, sEH activator 10, CYP2C9 inh 30 and CYP2C9 activ 0.7.
For COc1ccc(OC)c(S(=O)(=O)N(C)CC(=O)Nc2ccc3c(c2)OCCO3)c1 the results were CYP2C19 inhib 27, CYP2C19 act 0.7, sEH inhibitor -2, sEH activator -2, CYP2C9 inh 75* and CYP2C9 activ 0.2.
CCOc1ccccc1NC(=O)CC(O)(C(F)(F)F)C(F)(F)F was read as sEH inhibitor -2 and sEH activator 2.
For CC(=O)c1c(C)[nH]c(C(=O)CSc2nnc(CN3CCCCCC3=O)n2-c2ccccn2)c1C the results were CYP2C19 inhib 17, CYP2C19 act 0.8, sEH inhibitor 6, sEH activator -4, CYP2C9 inh 16 and CYP2C9 activ 0.8.
CCCc1nnc(NC(=O)c2ccncc2)s1 was read as CYP2C19 inhib 47, CYP2C19 act 0.5, sEH inhibitor -2, sEH activator 1, CYP2C9 inh 80* and CYP2C9 activ 0.2.
CO/N=C/c1ccc(Sc2ccccc2N)c([N+](=O)[O-])c1 was read as CYP2C19 inhib 74*, CYP2C19 act 0.3, sEH inhibitor 7, sEH activator -6, CYP2C9 inh 69* and CYP2C9 activ 0.3.
`O=C(CCSc1nc(-c2ccco2)cc(C(F)(F)F)n1)NCC1CCCO1` (stereo unspecified) gave CYP2C19 inhib 67*, CYP2C19 act 0.3, sEH inhibitor 6, sEH activator -5, CYP2C9 inh -39 and CYP2C9 activ 1.4.
Screening CC(=O)C1=C(O)C(=O)N(c2ccc(S(N)(=O)=O)cc2)C1c1ccc([N+](=O)[O-])cc1 (stereo unspecified) returned CYP2C19 inhib 18, CYP2C19 act 0.8, sEH inhibitor -1, sEH activator 4, CYP2C9 inh 90* and CYP2C9 activ 0.1.
CCCCn1c(-c2cc(Cl)ccc2OC)n[nH]c1=S was read as CYP2C19 inhib 72*, CYP2C19 act 0.3, sEH inhibitor -12, sEH activator 9, CYP2C9 inh 29 and CYP2C9 activ 0.7.
For O=C(CSc1nnc(C2COc3ccccc3O2)o1)NC1CCCCC1 (stereo unspecified) the results were CYP2C19 inhib 50*, CYP2C19 act 0.5, CYP2C9 inh 58* and CYP2C9 activ 0.4.
`O=C(COC(=O)c1cccnc1Cl)c1cccc(Cl)c1` gave CYP2C19 inhib 56*, CYP2C19 act 0.4, sEH inhibitor -6, sEH activator 9, CYP2C9 inh 2 and CYP2C9 activ 1.
`CCOC(=O)/C=C1\SCC(=O)N1CC(=O)Nc1ccccc1OC(F)F` gave CYP2C19 inhib 96*, CYP2C19 act 0, sEH inhibitor -7, sEH activator 6, CYP2C9 inh 38 and CYP2C9 activ 0.6.
Cc1nc2c(C(=O)NCc3ccc(F)cc3)c[nH]n2c(=O)c1Cl was read as CYP2C19 inhib -6, CYP2C19 act 1.1, sEH inhibitor -6, sEH activator 4, CYP2C9 inh 63* and CYP2C9 activ 0.4.

Compound activity deposited in PubChem BioAssay by several laboratories.
